Test results: PubChem BioAssay (EPA / NIEHS)
The source made the active and inactive calls. Rule for the calls: active = hit-call score of the fitted dose curve at least 0.9, where 1 is the maximum; inactive = score below 0.9.

Assay: CCTE_Padilla_ZF_Score.General: CCTE's 144 Hour Post-fertilization zebrafish Assay Score for General Malformation, Padilla Lab (AID 2284411)
Protocol: CCTE_Padilla_ZF_Phenotype_Score is a whole embryo, multiplexed assay using zebrafish ova exposed for 144 hours post fertilization on a 96-well plate.CCTE_Padilla_ZF_Score.General is one of one assay component(s) measured or calculated from the CCTE_Padilla_ZF_Phenotype_Score assay. It is designed to make measurements of zebrafish development as detected with brightfield microscopy of developing zebrafish embryos.Data from the assay component CCTE_Padilla_ZF_Score.General was analyzed into 1 assay endpoints. This assay endpoint, CCTE_Padilla_ZF_Score.General, was analyzed in the positive analysis fitting direction relative to DMSO as the negative control and baseline of activity. Using a type of viability reporter, gain-of-signal activity can be used to understand changes in developmentals as they relate to the whole embryo. To generalize the intended target to other relatable targets, this assay endpoint is annotated to the zebrafish development intended target family, where the subfamily is embryonic morphogenesis.
Zebrafish husbandry: Wild type adult zebrafish (Danio rerio; undefined outbred stock obtained from Aquatic Research Organisms, Hampton, NH, 03842) were housed in an AAALAC-approved animal facility at 28C with a 14:10 h light: dark cycle (lights on at 08:30 h). Adult fish (2-3 females per male; density = 15-20 adults per tank) were kept in one of several 9-liter (L) flow-through colony tanks (Aquaneering Inc., San Diego, CA). All adults in a colony tank were placed in a 2 L (static) breeding tank (Aquatic Habitats, Apopka, FL) one hour prior to light onset. Typically, adults from two to three colony tanks were mated on the same day. Two hours after light onset the adults were returned to the colony tank. All embryos were gathered from each breeder tank, pooled, and placed in a 28C water bath for 2 h, followed by two washes with 0.06% bleach (v/v) in 10% Hanks' Balanced Salt Solution (13.7 mM NaCl 0.54 mM KCl, 25 uM Na2HPO4, 130 uM CaCl2 100 um MgSO4 and 420 um NaHCO3,), hereafter referred to as Hanks' solution, for 5 min in order to remove any residual bacteria or fungi. Immediately following washing, the embryos were examined, and healthy embryos were separated from dead or unfertilized eggs and moved into fresh Hanks'. Chemical exposures: Zebrafish embryos were exposed in 96-well plates. Between 6- and 8-hours post fertilization (hpf), healthy embryos (with chorions) were transferred, one embryo per well, into 96 well (0.5 mL) microtiter plates (Cell Culture-Treated, Flat-Bottom Microplate 96 well [Corning Costar, Kennebunk, ME; Cat 09-761-145]) filled with 200 uL of Hanks' solution. A random number generator was used to assign the order in which the rows of embryos were plated in 96 well plates each week. After plating, the embryos were dosed with 0.8 uL of the chemical dosing solution then immediately sealed with AlumaSeal II (Excel Scientific Inc, Victorville, CA) to prevent volatilization of the chemicals, and then placed in a leakproof secondary container. These containers were placed in an incubator maintained on a 14:10 h light: dark cycle at 26C for rearing. On 5 dpf, live larvae were gently moved out of the plate with test chemicals and into a new 96 well mesh plate (Millipore Corp., Bedford, MA) with just the Hanks' solution. Once within the mesh well plate, the animals were rinsed with 400 uL of fresh Hanks' three times, and then the plates were covered with a non-adhesive material (Microseal A, BioRad, Hercules, CA), plate lid added, and then plate sides wrapped in Parafilm (PM992, Bermis Company, Neenah, WI), and returned to the incubator. […]

| Compound | outcome | AC50 |
| --- | --- | --- |
| O=C1C=CC(=O)C=C1 | inactive |  |
| C=COCCCl | inactive |  |
| c1ccc(Nc2ccc3ccccc3c2)cc1 | inactive |  |
| CC(C)CCCCCCCOC(=O)c1ccccc1C(=O)OCCCCCCCC(C)C | inactive |  |
| O=[N+]([O-])C=Cc1ccccc1 |  | 2.31 µM (active) |
| O=c1c2ccccc2c(=O)c2c1cc(Cl)c1[nH]c3c([nH]c12)c(Cl)cc1c(=O)c2ccccc2c(=O)c13 | inactive |  |
| CC(C)COP(=O)(OCC(C)C)OCC(C)C | inactive |  |
| Cc1ccc(OP(=O)(Oc2ccc(C)cc2)Oc2ccc(C)cc2)cc1 (tested in a mixture with another compound) |  | 2.6 µM (active) |
| O=S(=O)(c1ccccc1)c1ccccc1 | inactive |  |
| O=C1C(Cl)=C(Cl)C(=O)C(Cl)=C1Cl | inactive |  |
| C=CC(=O)OCC(CC)CCCC (configuration not stated) | inactive |  |
| CCCOC(=O)c1ccccc1C(=O)OCCC | inactive |  |
